The structures appear in SMILES notation. This is part of a sample that, as a whole, favours compounds with a hit. Of some 83,000 tested, about 20% had one in any assay.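 Cells were grown in 96-well plates and exposed to the test compound at a single concentration for 48 hours; results are reported as percent growth, with values below 10 considered active.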 Unmarked numbers belong to inactive results. Calls of active or inactive are those of the source.

Among the data in PubChem BioAssay (NCI) are growth values, retold here.

Some test systems named below: SR leukemia; RPMI-8226 leukemia; OVCAR-8 ovarian; OVCAR-5 ovarian; OVCAR-4 ovarian; SK-OV-3 ovarian; IGROV1 ovarian; OVCAR-3 ovarian; HS 578T breast; NCI/ADR-RES ovarian; T-47D breast; BT-549 breast; MDA-MB-435 melanoma; SW-620 colon; MCF7 breast; HCT-116 colon; HCC-2998 colon; KM12 colon; MDA-MB-468 breast.
Holding throughout (assay): NCI-60 one-dose screen, 48 h (100 = growth as untreated, 0 = no growth, -100 = all killed)
What all share (settings): 10 µM unless noted

Consider `OCC1(CCCc2ccccc2)CCCN(c2nccc3ccccc23)C1` (stereo unspecified), for which the growth is 12.1% with SR leukemia; 5.11% (active) in the assay on RPMI-8226 leukemia; 23.1% in the assay on OVCAR-8 ovarian; 62.4% with OVCAR-5 ovarian; 32.8% in the assay with OVCAR-4 ovarian; 57.7% in the assay with SK-OV-3 ovarian. Also, the growth is 62.2% in the assay with IGROV1 ovarian; 45.6% with OVCAR-3 ovarian; 42% with HS 578T breast; 11.8% with NCI/ADR-RES ovarian; 28.3% with T-47D breast; -3.12% (active) in the assay on BT-549 breast. In addition, the growth in the assay on MDA-MB-435 melanoma was 41.2%; in the assay with SW-620 colon, 39.2%; in the assay with MCF7 breast, 12.3%; in the assay on HCT-116 colon, 14.8%; with HCC-2998 colon it was 60.3%; in the assay on KM12 colon, 29.1%.
`COc1cc(/C=C/C(=O)c2ccc(C)cc2)ccc1Oc1nc(Nc2ccc(F)cc2)nc(N(C)C)n1`: the growth was 3.88% (active) in the assay on SR leukemia; -1.89% (active) in the assay with RPMI-8226 leukemia; 38% in the assay with OVCAR-8 ovarian; 79.1% in the assay on OVCAR-5 ovarian; 39.4% in the assay with OVCAR-4 ovarian; 79.4% in the assay with SK-OV-3 ovarian. The growth in the assay on IGROV1 ovarian was 57.8%; in the assay on OVCAR-3 ovarian, 52.4%; with HS 578T breast, 41.7%; in the assay with NCI/ADR-RES ovarian, 38.1%; with T-47D breast it was 15.4%; in the assay with BT-549 breast it was -30.1% (active). Further, the growth with MDA-MB-435 melanoma was 53.9%; in the assay on SW-620 colon it was 6.82% (active); with MCF7 breast, 11.9%; with HCT-116 colon, -80.3% (active); in the assay with HCC-2998 colon, 91.9%; with KM12 colon, 65.4%.
In the case of `COc1ccc(-c2nc(SC(C)C)nc(NCCc3c[nH]c4ccccc34)c2C#N)cc1`, the growth in the assay with SR leukemia is 2.63% (active); in the assay with RPMI-8226 leukemia, 16.3%; with OVCAR-8 ovarian it was 66.5%; in the assay with OVCAR-5 ovarian, 65.4%; in the assay with OVCAR-4 ovarian, 57.1%; in the assay with SK-OV-3 ovarian it was 72%. In addition, the growth is 94.3% in the assay with IGROV1 ovarian; 63.8% in the assay with OVCAR-3 ovarian; 36.3% in the assay with HS 578T breast; 32.5% with NCI/ADR-RES ovarian; 6.31% (active) in the assay with T-47D breast; 63% in the assay with BT-549 breast. Moreover, the growth in the assay with MDA-MB-435 melanoma is 53.4%; in the assay on SW-620 colon, 32.9%; in the assay with MCF7 breast, 7.2% (active); in the assay on HCT-116 colon it was 7.04% (active); in the assay on HCC-2998 colon, 32.5%; in the assay on KM12 colon, 25.5%. In addition, the growth in the assay on MDA-MB-468 breast is 30.1%.
With `COC(OC)C1=C(C)OC(N)=C(C#N)C12C(=O)Nc1ccccc12` (stereo unspecified), the growth is 73% in the assay with SR leukemia; 94.3% in the assay with RPMI-8226 leukemia; 91.9% with OVCAR-8 ovarian; 112% in the assay on OVCAR-5 ovarian; 101% with OVCAR-4 ovarian; 111% in the assay with SK-OV-3 ovarian. For the same molecule, the growth in the assay with IGROV1 ovarian was 92%; in the assay with OVCAR-3 ovarian, 101%; in the assay with HS 578T breast, 95.4%; in the assay with NCI/ADR-RES ovarian, 99.2%; in the assay with T-47D breast, 100%; with BT-549 breast it was 123%. Moreover, the growth in the assay on MDA-MB-435 melanoma is 94.8%; in the assay with SW-620 colon it was 85.5%; with MCF7 breast it was 60.7%; in the assay on HCT-116 colon it was 100%; in the assay with HCC-2998 colon, 106%; in the assay on KM12 colon, 95.3%.
Regarding `Cc1ccc([C@H]2C(C(=O)c3ccc(Cl)cc3)C3(N[C@@H]2c2ccccc2)C(=O)Nc2ccc(Br)cc23)cc1` (stereo partly specified), the growth in the assay on SR leukemia is 2.24% (active); with RPMI-8226 leukemia, 40.7%; with OVCAR-8 ovarian, 66.4%; in the assay with OVCAR-5 ovarian, 73.2%; with OVCAR-4 ovarian it was 56.3%; in the assay with SK-OV-3 ovarian, 79.4%. Further, the growth with IGROV1 ovarian is 60.1%; in the assay on OVCAR-3 ovarian it was 64%; in the assay with HS 578T breast, 83.2%; with NCI/ADR-RES ovarian it was 55.5%; in the assay with T-47D breast, 41.1%; with BT-549 breast it was 96.3%. The growth was 67.6% in the assay on MDA-MB-435 melanoma; 70.6% in the assay with SW-620 colon; 21.2% in the assay on MCF7 breast; 30.7% in the assay with HCT-116 colon; 25.7% in the assay with HCC-2998 colon; 39% in the assay with KM12 colon.
Take `O=C(Nc1cccc(-n2cnc3cc(-c4ccc(O)cc4)ccc32)c1)C1CC1`: the growth was 21.6% in the assay on SR leukemia; 25.5% in the assay with RPMI-8226 leukemia; 17.9% in the assay on OVCAR-8 ovarian; 41.2% with OVCAR-5 ovarian; 49.6% in the assay on OVCAR-4 ovarian; 35.5% in the assay on SK-OV-3 ovarian. Moreover, the growth in the assay with IGROV1 ovarian was 28.2%; in the assay on OVCAR-3 ovarian it was -2.16% (active); in the assay on HS 578T breast it was 9.4% (active); in the assay on NCI/ADR-RES ovarian, 24.8%; with T-47D breast it was 30.6%; in the assay on BT-549 breast it was 30.8%. The growth in the assay on MDA-MB-435 melanoma was -4.17% (active); with SW-620 colon, 38.2%; in the assay on MCF7 breast, 24.9%; in the assay with HCT-116 colon it was 9.12% (active); in the assay on HCC-2998 colon, 28.4%; in the assay on KM12 colon it was 0.14% (active).
Regarding `C#CCOc1cc(N(CC)CC)ccc1C(C(=O)NC(C)(C)C)N(C(=O)C1CCc2cc(F)ccc2O1)c1ccc(F)c(Cl)c1` (stereo unspecified), the growth in the assay on SR leukemia was 35%; in the assay with RPMI-8226 leukemia, 38.3%; in the assay on OVCAR-8 ovarian it was 69%; with OVCAR-5 ovarian, 82.7%; in the assay on OVCAR-4 ovarian, 57.8%; in the assay on SK-OV-3 ovarian, 73.1%. Moreover, the growth in the assay on IGROV1 ovarian is 70.5%; in the assay with OVCAR-3 ovarian it was 57.7%; in the assay with HS 578T breast, 75.2%; in the assay on NCI/ADR-RES ovarian it was 72.9%; in the assay on T-47D breast it was 42.3%; in the assay on BT-549 breast, 61.9%. In addition, the growth with MDA-MB-435 melanoma is 65.7%; in the assay with SW-620 colon, 74.3%; with MCF7 breast it was 30.5%; in the assay on HCT-116 colon, 38.2%; with HCC-2998 colon it was 92%; in the assay on KM12 colon it was 57.5%.
Turning to `O=C(/C=C/Nc1ccc(Cl)cc1)c1ccc2c(c1)Nc1ccccc1S2`, the growth in the assay with SR leukemia was 58.1%; in the assay with RPMI-8226 leukemia it was 62.3%; in the assay on OVCAR-8 ovarian it was 12.4%; in the assay on OVCAR-5 ovarian, 83.4%; with OVCAR-4 ovarian, 2.72% (active); in the assay with SK-OV-3 ovarian, 20.7%. In addition, the growth is 39.5% with IGROV1 ovarian; 61.5% with OVCAR-3 ovarian; 8.24% (active) in the assay on HS 578T breast; 25.7% in the assay with NCI/ADR-RES ovarian; 62.1% with T-47D breast; 24.6% in the assay with BT-549 breast. Besides, the growth in the assay with MDA-MB-435 melanoma is 55.1%; in the assay with SW-620 colon, 54.8%; in the assay on MCF7 breast, 40.1%; in the assay on HCT-116 colon, 39.2%; in the assay on HCC-2998 colon, 44.2%; in the assay on KM12 colon it was 69.3%. Besides, the growth in the assay with MDA-MB-468 breast is 43.4%.
